# Measured values as given in the supplement of paper PMC4166925.
# ± gives the standard deviation of the averaged measurements. Whole data set: some 33,000 sequences, median “E-score (dimensionless, -0.5 to 0.5)” near -0.046, cut for the highest 2% near 0.36. Shown is part of a subset that was picked to be rich in the highest values.
# Test system: T1, SpTbr T-box DNA-binding domain (GST fusion)
# T1 sequence: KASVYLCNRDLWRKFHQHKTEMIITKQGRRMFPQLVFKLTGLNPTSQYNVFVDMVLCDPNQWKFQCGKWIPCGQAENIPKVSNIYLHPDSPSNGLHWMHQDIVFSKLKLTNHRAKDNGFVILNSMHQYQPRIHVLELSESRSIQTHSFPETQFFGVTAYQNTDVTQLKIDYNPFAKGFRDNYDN
# Assay: PBM E-score of 8-mer (E-score (dimensionless, -0.5 to 0.5)); Tbr is Tbrain of the sea star Patiria miniata (Pm) or the sea urchin Strongylocentrotus purpuratus (Sp); higher = stronger binding preference
# Settings: the construct has about 5 more residues each side
# Summary of the method: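 Each ungapped 8-mer received an enrichment E-score from the Universal PBM Analysis Suite, averaged over duplicate arrays. The proteins were Tbr T-box DNA-binding domains, covering the whole T-box plus about five flanking residues, fused to GST and expressed in BL21 E. coli at 20 °C before glutathione affinity purification. Universal Agilent oligonucleotide arrays were made double-stranded by primer extension and incubated with 200 nM protein in PBS (pH 7.5). The arrays were then scanned and quantified, and every 8-mer was scored from probe intensities.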
row,Sequence,PBM E-score of 8-mer
1,AGGTGACG,0.453 ± 0.0078
2,GTCACAAA,0.125 ± 0.032
3,CTAAACCA,-0.0751 ± 0.046
4,ATGTGAAC,0.203 ± 0.012
5,ACACTCAC,0.366 ± 0.004
6,ATTGTGAA,0.317 ± 0.067
7,ACACTTTG,0.379 ± 0.005
8,AAGTGGTG,0.205 ± 0.007
9,GGACACCC,0.185 ± 0.023
10,ACACATCT,0.31 ± 0.029
11,ACGGACAT,-0.0905 ± 0.036
12,TCTCGAAA,-0.0659 ± 0.035
13,AAACTATG,-0.131 ± 0.049
14,ATCACGCC,0.403 ± 0.0051
15,ATTGAGGG,-0.243 ± 0.003
16,CCTGACAG,0.121 ± 0.0013
17,GCTCTCAC,0.312 ± 0.028
18,GTGCCAAA,0.403 ± 0.0099
19,CTCGTCAA,0.201 ± 0.0083
20,ATGTGAGC,0.06995 ± 0.00026
21,ACCGTTCC,-0.000825 ± 0.11
22,CGCACCGA,0.0672 ± 0.045
23,GCTGTTCC,-0.0355 ± 0.05
24,CCCAACAC,0.343 ± 0.013
25,ACGAGGTA,-0.0678 ± 0.011

row,Sequence,PBM E-score of 8-mer
1,GGCGAACA,0.137 ± 0.018
2,GCCGGTCC,-0.235 ± 0.075
3,TATGACAA,0.0285 ± 0.073
4,ACGTGATG,0.0808 ± 0.05
5,TATTTGAA,-0.214 ± 0.013
6,TACACCAA,0.0641 ± 0.095
7,CCACCAGG,-0.177 ± 0.03
8,AAAGGTGG,0.0801 ± 0.026
9,AAATTCTG,-0.136 ± 0.06
10,CTTCACCC,0.123 ± 0.04
11,GGTTATCA,0.0778 ± 0.034
12,ACCTCACA,0.41113 ± 4.2e-05
13,CACGGTTA,-0.0116 ± 0.056
14,ATACCTTA,0.1245 ± 0.00057
15,AGTGAGAT,0.287 ± 0.033
16,CCCTAACC,-0.113 ± 0.029
17,CGATGACG,0.0899 ± 0.049
18,GCCTGCAA,-0.0777 ± 0.016
19,AATGCTGT,-0.0262 ± 0.063
20,CACAGGTA,0.141 ± 0.0043
21,CAGTGTAA,0.0331 ± 0.071
22,GCGCGAAC,0.439 ± 0.018
23,ATGATGAA,-0.154 ± 0.044
24,CCAGGTGC,0.3516 ± 0.00069
25,AGTAGGTC,-0.0701 ± 0.038

row,Sequence,PBM E-score of 8-mer
1,TACCGGAA,-0.116 ± 0.02
2,AATTCGCG,0.279 ± 0.02
3,GCGTTAAC,0.374 ± 0.011
4,GAGTTAGC,0.0856 ± 0.074
5,CAGCCAAC,0.106 ± 0.037
6,GGGTGACA,0.4258 ± 0.0018
7,TACCCGGA,-0.128 ± 0.15
8,GGCAAAAA,0.0671 ± 0.028
9,CCGACACA,0.36 ± 0.022
10,GGTGGCAC,0.3544 ± 0.0029
11,AACCTTGC,0.00568 ± 0.0057
12,ATCTTCAC,0.267 ± 0.02
13,AACACACT,0.211 ± 0.022
14,CGCACATC,0.338 ± 0.022
15,GTATTGAC,-0.0627 ± 0.015
16,AGACTCGG,-0.23 ± 0.019
17,AGAGGTGA,0.298 ± 0.023
18,CAAAAAAA,-0.1537 ± 0.00074
19,GCGTGAAC,0.456 ± 0.0075
20,GCTACTAC,0.013 ± 0.035
21,CGACCCAC,0.00361 ± 0.024
22,ACAATGCG,0.222 ± 0.025
23,CACACACA,0.3384 ± 0.00066
24,CGCGTGAC,0.355 ± 0.02
25,CTCGCGCA,0.248 ± 0.021

row,Sequence,PBM E-score of 8-mer
1,GCGCTGTA,0.206 ± 0.014
2,CACCTGCC,0.3954 ± 0.00044
3,CCACCTTC,0.2634 ± 0.0018
4,TGCAAGAA,-0.0626 ± 0.014
5,AGCTGTCA,0.382 ± 0.022
6,ACCAACAC,0.273 ± 0.0089
7,GGTGTTAA,0.472 ± 0.0062
8,ATACGCAC,0.153 ± 0.063
9,GTTGACAA,0.389 ± 0.016
10,CGGTGCGA,0.339 ± 0.0046
11,AGAGTGAT,0.231 ± 0.039
12,ATTCGCAG,0.33 ± 0.013
13,CAGATCGA,-0.12 ± 0.014
14,ATCGCACC,0.47 ± 0.006
15,GGAGACAC,0.193 ± 0.045
16,CGTAGCCA,-0.196 ± 0.073
17,CGCGAACC,0.375 ± 0.013
18,CGTCGCAC,0.327 ± 0.0036
19,AGTGTTAG,0.3895 ± 0.00056
20,ACACACTC,0.307 ± 0.019
21,CCGACCCG,-0.073 ± 0.13
22,ATGGGGAG,-0.243 ± 0.051
23,AAGTGTCG,0.425
24,GAACGCCC,0.138 ± 0.0086
25,GATTCAGA,-0.233 ± 0.061

row,Sequence,PBM E-score of 8-mer
1,ACAGAGAC,-0.0676 ± 0.02
2,CCAACACC,0.4264 ± 0.0023
3,ACGTGAGA,0.3312 ± 0.0033
4,CTGTGAAA,0.396 ± 0.017
5,CAGATCAG,-0.0587 ± 0.00064
6,GATCGTGA,0.173 ± 0.054
7,CGCCACAG,0.0527 ± 0.03
8,ACACCTAC,0.462 ± 0.0061
9,CTCGCATC,0.129 ± 0.052
10,CGGGTGCC,0.18 ± 0.0043
11,AAAGTGTT,0.416 ± 0.035
12,TAGGGGCA,-0.127 ± 0.04
13,CACCCCCG,0.234 ± 0.018
14,GTCGACAA,0.275 ± 0.0098
15,CTTCACGA,0.167 ± 0.043
16,CAGGCGTC,0.236 ± 0.056
17,GCCTGCAC,-0.0663 ± 0.051
18,ACAGAGGG,-0.118 ± 0.029
19,CGTCACAA,0.244 ± 0.0062
20,AACTCTGC,0.164 ± 0.011
21,CACACTGA,0.235 ± 0.0071
22,AGAGTGAC,0.145 ± 0.013
23,CGGTTAAA,-0.129 ± 0.16
24,TGGGCGAA,-0.169 ± 0.019
25,AGTGTCGC,0.412 ± 0.016

row,Sequence,PBM E-score of 8-mer
1,CGAGGTTA,0.0218 ± 0.011
2,GGTTGCGA,0.266 ± 0.015
3,AGCTAACA,0.233 ± 0.022
4,CCGCGCGA,0.203 ± 0.03
5,CATCACAG,0.184 ± 0.0071
6,ACTGTTAC,0.168 ± 0.0045
7,GGATCCAC,-0.00958 ± 0.069
8,AGGCGTTG,0.355 ± 0.0053
9,AGCAAAAT,-0.0958 ± 0.067
10,AGTGGAGC,-0.0127 ± 0.11
11,GACCCGTA,-0.0138 ± 0.012
12,GCCGACAA,0.161 ± 0.014
13,GACAACTC,0.252 ± 0.019
14,ATAACCAC,-0.138 ± 0.015
15,CCTGCTAA,0.269 ± 0.031
16,CGTTGTTC,-0.116 ± 0.067
17,GGTGGCAA,0.4 ± 0.011
18,GACGCGAA,0.138 ± 0.006
19,AAATGTGC,0.151 ± 0.076
20,AGCTTTGA,-0.239 ± 0.067
21,AGGTTTGC,-0.0997 ± 0.11
22,AAGCGAGG,0.115 ± 0.03
23,GAGCCTGC,-0.0257 ± 0.039
24,GCAATGCC,-0.174 ± 0.032
25,AACTTGTC,0.355 ± 0.03

row,Sequence,PBM E-score of 8-mer
1,CGGTCAGC,-0.186 ± 0.18
2,AATGGCCT,-0.0378 ± 0.026
3,GATGACAA,0.278 ± 0.026
4,GGCTGTCA,0.172 ± 0.051
5,CTCCTCTC,0.0391 ± 0.091
6,CGATGTGA,0.183 ± 0.017
7,GAACAAAA,-0.0265 ± 0.017
8,CTGTTAAA,0.231 ± 0.041
9,CCGCTAAC,0.16 ± 0.031
10,AGCGTCAC,0.3328 ± 0.0021
11,CACGCCTC,0.395 ± 0.032
12,AGCACCTC,0.4014 ± 0.004
13,ACACCCCT,0.385 ± 0.013
14,ATCTATGC,-0.197 ± 0.03
15,GCACTTAC,0.208 ± 0.017
16,CCCCAAAA,-0.112 ± 0.042
17,AAAGTGAT,0.205 ± 0.0065
18,CCGCACCA,0.186 ± 0.032
19,AGTCACGA,0.152 ± 0.0034
20,CCTAGGCC,-0.0372 ± 0.013
21,ATGTGTCA,0.4671 ± 0.00078
22,AACTTTCG,0.00917 ± 0.0092
